Records with an inconclusive call do not appear. Active and inactive are the calls of the source. Rule for the calls, unless noted: active = hit-call score of the fitted dose curve at least 0.9, where 1 is the maximum; inconclusive = response in the unintended direction; inactive = score below 0.9.
Test system: not listed separately
Experiment: TOX21_PR_BLA_Followup_Agonist_viability: Viability Assessment in the Tox21 HEK293 Progesterone Receptor (PR) Agonism Beta-lactamase Follow-Up Assay (AID 2283935);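 note: cells exposed to compound for 16 hr at 37 °C; signal loss means lower viability so actives are cytotoxic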
Method in brief: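 Multiplexed viability counter-screen: ATP-coupled luciferase signal measured after 30 min at room temperature, following 16 hr compound treatment of PR-UAS-bla HEK293T cells grown in charcoal-stripped serum.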

SMILES | outcome | AC50
CCC(=O)O[C@H]1CC[C@H]2[C@@H]3CCC4=CC(=O)CC[C@]4(C)[C@H]3CC[C@]12C | inactive | 
C[C@]12CCC(=O)C=C1CC[C@@H]1[C@@H]2CC[C@]2(C)C(=O)CC[C@@H]12 | inactive | 
ClC(Cl)=C(c1ccc(Cl)cc1)c1ccc(Cl)cc1 | inactive | 
C[C@]12CCC(=O)C=C1CC[C@@H]1[C@@H]2CC[C@@]2(C)[C@H]1CC[C@]2(C)O | inactive | 
Oc1ccc(C(c2ccc(O)cc2)(C(F)(F)F)C(F)(F)F)cc1 | inactive | 
CCCCCCCCCc1ccc(O)cc1 | inactive | 
Clc1ccc(C(c2ccccc2Cl)C(Cl)(Cl)Cl)cc1 (centres undefined) |  | 46.1 µM (active)
ClC1=C(Cl)[C@]2(Cl)[C@@H]3[C@@H]4C[C@@H]([C@H]5O[C@@H]45)[C@@H]3[C@@]1(Cl)C2(Cl)Cl | inactive | 
COc1ccc(O)c(C(C)(C)C)c1 | inactive | 
CC(C)(c1ccccc1)c1ccc(O)cc1 | inactive | 

Test system: not listed separately
Experiment: TOX21_PR_BLA_Followup_Antagonist_viability: Viability Assessment in the Tox21 HEK293 Progesterone Receptor (PR) Antagonism Beta-lactamase Follow-Up Assay (AID 2283936);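 note: hits lower the luminescence signal meaning cytotoxicity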
Method in brief: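 PR-UAS-bla HEK293T cells (3,000/well, 2% charcoal-stripped FBS) given compound plus R5020 agonist, 16 h at 37C. CellTiter-Glo added after bla read, 30 min at room temperature; luminescence loss indicates cytotoxicity.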

SMILES | outcome
CCC(=O)O[C@H]1CC[C@H]2[C@@H]3CCC4=CC(=O)CC[C@]4(C)[C@H]3CC[C@]12C | inactive
C[C@]12CCC(=O)C=C1CC[C@@H]1[C@@H]2CC[C@]2(C)C(=O)CC[C@@H]12 | inactive
N#Cc1ccc(N(CC(N)=O)CC(F)(F)F)cc1C(F)(F)F | inactive
ClC(Cl)=C(c1ccc(Cl)cc1)c1ccc(Cl)cc1 | inactive
C[C@]12CCC(=O)C=C1CC[C@@H]1[C@@H]2CC[C@@]2(C)[C@H]1CC[C@]2(C)O | inactive
Oc1ccc(C(c2ccc(O)cc2)(C(F)(F)F)C(F)(F)F)cc1 | inactive
CCCCCCCCCc1ccc(O)cc1 | inactive
ClC1=C(Cl)[C@]2(Cl)[C@@H]3[C@@H]4C[C@@H]([C@H]5O[C@@H]45)[C@@H]3[C@@]1(Cl)C2(Cl)Cl | inactive
COc1ccc(O)c(C(C)(C)C)c1 | inactive
CC(C)(c1ccccc1)c1ccc(O)cc1 | inactive

Target: PGR (gene 5241) (UniProt P06401)
Experiment: TOX21_PR_LUC_Followup_Agonist: Tox21 HEK293 Progesterone Receptor (PR) Agonism Luciferase Follow-Up Assay (AID 2283937; active = hit-call score of the fitted dose curve at least 0.9, where 1 is the maximum; inactive = score below 0.9)
Method in brief: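 Agonist mode: reporter cells carrying PR-A and luciferase are treated 16 h with test compounds at 37C. Luciferase induction is measured by luminescence and fitted upward against DMSO.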

Sequence of PGR (gene 5241) (P06401 whole entry, looked up): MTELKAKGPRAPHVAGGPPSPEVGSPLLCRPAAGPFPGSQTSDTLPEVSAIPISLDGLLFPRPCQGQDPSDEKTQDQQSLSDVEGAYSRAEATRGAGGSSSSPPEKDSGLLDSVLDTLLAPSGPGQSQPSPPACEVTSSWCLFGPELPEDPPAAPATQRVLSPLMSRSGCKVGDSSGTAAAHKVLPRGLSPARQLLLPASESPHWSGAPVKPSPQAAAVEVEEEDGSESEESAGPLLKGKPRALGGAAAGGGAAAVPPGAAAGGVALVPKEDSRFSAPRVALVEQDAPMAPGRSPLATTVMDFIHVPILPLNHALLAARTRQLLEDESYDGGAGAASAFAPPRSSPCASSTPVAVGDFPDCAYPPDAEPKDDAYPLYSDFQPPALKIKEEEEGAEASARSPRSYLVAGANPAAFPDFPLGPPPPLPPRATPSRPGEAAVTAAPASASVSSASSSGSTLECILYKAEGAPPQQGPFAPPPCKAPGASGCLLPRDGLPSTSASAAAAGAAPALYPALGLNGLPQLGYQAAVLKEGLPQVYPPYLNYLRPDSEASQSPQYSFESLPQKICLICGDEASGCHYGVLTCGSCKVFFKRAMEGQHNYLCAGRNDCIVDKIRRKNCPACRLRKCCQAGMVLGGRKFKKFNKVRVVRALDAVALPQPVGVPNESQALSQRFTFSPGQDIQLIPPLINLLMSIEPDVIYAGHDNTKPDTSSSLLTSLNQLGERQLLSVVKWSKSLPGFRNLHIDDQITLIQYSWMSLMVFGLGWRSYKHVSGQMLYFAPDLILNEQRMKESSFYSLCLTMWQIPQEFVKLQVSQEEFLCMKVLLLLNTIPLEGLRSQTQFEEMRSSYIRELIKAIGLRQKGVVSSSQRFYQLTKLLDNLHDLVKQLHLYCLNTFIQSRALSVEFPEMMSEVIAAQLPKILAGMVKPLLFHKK

SMILES | AC50 | outcome
CCC(=O)O[C@H]1CC[C@H]2[C@@H]3CCC4=CC(=O)CC[C@]4(C)[C@H]3CC[C@]12C | 6.3 µM (active) | 
N#Cc1ccc(N(CC(N)=O)CC(F)(F)F)cc1C(F)(F)F |  | inactive
CC(C)(O)C(=O)Nc1ccc([N+](=O)[O-])c(C(F)(F)F)c1 |  | inactive

Target: PGR (gene 5241) (UniProt P06401)
Experiment: TOX21_PR_LUC_Followup_Antagonist: Tox21 HEK293 Progesterone Receptor (PR) Antagonism Luciferase Follow-Up Assay (AID 2283938);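 note: curve fitted upward as signal gain over DMSO baseline despite antagonist label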
Method in brief: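 A follow-up to the PR bla screen using HEK293-PR-A-luc cells, multiplexed with cell viability to flag cytotoxicity. Reporter luminescence after 16 h compound exposure was analysed relative to DMSO.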

SMILES | outcome | AC50
CCC(=O)O[C@H]1CC[C@H]2[C@@H]3CCC4=CC(=O)CC[C@]4(C)[C@H]3CC[C@]12C | inactive | 
C[C@]12CCC(=O)C=C1CC[C@@H]1[C@@H]2CC[C@]2(C)C(=O)CC[C@@H]12 | inactive | 
N#Cc1ccc(N(CC(N)=O)CC(F)(F)F)cc1C(F)(F)F |  | 46.1 µM (active)
ClC(Cl)=C(c1ccc(Cl)cc1)c1ccc(Cl)cc1 |  | 21.6 µM (active)
C[C@]12CCC(=O)C=C1CC[C@@H]1[C@@H]2CC[C@@]2(C)[C@H]1CC[C@]2(C)O | inactive | 
Oc1ccc(C(c2ccc(O)cc2)(C(F)(F)F)C(F)(F)F)cc1 |  | 54.7 µM (active)
CCCCCCCCCc1ccc(O)cc1 | inactive | 
Clc1ccc(C(c2ccccc2Cl)C(Cl)(Cl)Cl)cc1 (centres undefined) |  | 15.6 µM (active)
ClC1=C(Cl)[C@]2(Cl)[C@@H]3[C@@H]4C[C@@H]([C@H]5O[C@@H]45)[C@@H]3[C@@]1(Cl)C2(Cl)Cl |  | 18.2 µM (active)
COc1ccc(O)c(C(C)(C)C)c1 | inactive | 
CC(C)(c1ccccc1)c1ccc(O)cc1 |  | 35.3 µM (active)

Reference: PubChem BioAssay (EPA / NIEHS)
